Source: ChEMBL document CHEMBL3988442, “University of Dundee, Small-Polar-MMV Screening Library” (2021)
For part of these data: Measured potencies and affinities stand elsewhere.

What was measured:
Parameters in all cases: scale not given: direction of the effect not stated beside the values
[1] = molecular target: Protein translocase subunit SecA (Escherichia coli (strain K12)) (UniProt P10408); test: Assay to Identify E. coli SecA ATPase Inhibitors; type: functional; details: 30 µM
[2] = molecular target: T1, Ubiquitin-activating enzyme e1, putative (Leishmania donovani (strain BPK282A1)) (UniProt E9BSI1); test: Leishmania donovani Ubiquitin Activating Enzyme (LdE1); type: functional; details: 30 µM
T1 sequence (whole entry): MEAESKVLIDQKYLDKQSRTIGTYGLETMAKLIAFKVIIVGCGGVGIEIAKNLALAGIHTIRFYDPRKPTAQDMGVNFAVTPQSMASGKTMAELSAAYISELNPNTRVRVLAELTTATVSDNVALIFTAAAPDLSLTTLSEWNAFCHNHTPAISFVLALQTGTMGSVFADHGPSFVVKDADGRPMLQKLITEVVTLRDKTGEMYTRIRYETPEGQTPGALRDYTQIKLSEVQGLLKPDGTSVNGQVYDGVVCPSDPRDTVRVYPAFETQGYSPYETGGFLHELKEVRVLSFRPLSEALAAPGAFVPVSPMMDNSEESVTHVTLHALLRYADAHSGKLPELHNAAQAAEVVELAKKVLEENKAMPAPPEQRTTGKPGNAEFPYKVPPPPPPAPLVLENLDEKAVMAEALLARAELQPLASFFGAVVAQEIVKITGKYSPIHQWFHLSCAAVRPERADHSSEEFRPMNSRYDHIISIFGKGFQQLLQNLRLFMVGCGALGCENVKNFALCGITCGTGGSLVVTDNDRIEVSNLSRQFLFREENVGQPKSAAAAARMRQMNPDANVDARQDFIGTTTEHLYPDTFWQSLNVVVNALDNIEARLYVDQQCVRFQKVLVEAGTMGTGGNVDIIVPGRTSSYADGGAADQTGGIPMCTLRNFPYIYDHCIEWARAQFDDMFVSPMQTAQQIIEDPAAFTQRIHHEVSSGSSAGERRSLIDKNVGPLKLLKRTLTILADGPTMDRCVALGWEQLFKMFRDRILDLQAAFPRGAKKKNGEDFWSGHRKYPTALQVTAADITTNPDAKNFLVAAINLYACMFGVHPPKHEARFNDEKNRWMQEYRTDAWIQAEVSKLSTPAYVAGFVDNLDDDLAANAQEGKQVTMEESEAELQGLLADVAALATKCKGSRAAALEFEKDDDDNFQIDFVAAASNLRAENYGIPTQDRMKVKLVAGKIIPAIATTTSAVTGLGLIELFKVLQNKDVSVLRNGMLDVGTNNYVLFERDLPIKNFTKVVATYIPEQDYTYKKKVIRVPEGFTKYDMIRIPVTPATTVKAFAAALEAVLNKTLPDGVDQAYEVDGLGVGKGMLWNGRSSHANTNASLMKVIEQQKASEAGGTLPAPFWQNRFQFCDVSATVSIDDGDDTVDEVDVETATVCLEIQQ

[3] = molecular target: Sialic acid-binding Ig-like lectin 9 (Homo sapiens) (UniProt Q9Y336); test: Hs-Siglec9 ALPHAscreen SOP 20170721; details: 10 µM
Chain of Sialic acid-binding Ig-like lectin 9 (Homo sapiens) (Q9Y336 whole entry): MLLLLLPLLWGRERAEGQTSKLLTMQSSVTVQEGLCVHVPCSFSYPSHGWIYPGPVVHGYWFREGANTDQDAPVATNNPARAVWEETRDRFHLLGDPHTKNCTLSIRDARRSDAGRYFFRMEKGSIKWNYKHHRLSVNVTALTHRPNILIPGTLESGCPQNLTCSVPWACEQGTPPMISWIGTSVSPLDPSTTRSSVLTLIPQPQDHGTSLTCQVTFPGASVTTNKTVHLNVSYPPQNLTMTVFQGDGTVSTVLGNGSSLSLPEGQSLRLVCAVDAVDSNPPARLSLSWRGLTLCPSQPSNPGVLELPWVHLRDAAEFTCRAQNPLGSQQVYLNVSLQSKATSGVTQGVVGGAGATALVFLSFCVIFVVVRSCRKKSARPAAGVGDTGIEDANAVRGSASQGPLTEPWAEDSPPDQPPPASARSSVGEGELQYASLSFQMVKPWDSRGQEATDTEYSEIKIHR

Trypanosoma cruzi = test: Trypanosoma cruzi phosphomannomutase and mannose-1-phosphate guanylyltransferase assay; type: functional; details: 10 µM
[4] = molecular target: T2, Arginase-2, mitochondrial (Homo sapiens) (UniProt P78540); test: in vitro enzyme assay to detect the production of urea directly proportional to the activity of Arginase II; type: functional; details: 33.3 µM; further: in the data most compounds retested in dose-response had high values
T2 sequence (whole entry): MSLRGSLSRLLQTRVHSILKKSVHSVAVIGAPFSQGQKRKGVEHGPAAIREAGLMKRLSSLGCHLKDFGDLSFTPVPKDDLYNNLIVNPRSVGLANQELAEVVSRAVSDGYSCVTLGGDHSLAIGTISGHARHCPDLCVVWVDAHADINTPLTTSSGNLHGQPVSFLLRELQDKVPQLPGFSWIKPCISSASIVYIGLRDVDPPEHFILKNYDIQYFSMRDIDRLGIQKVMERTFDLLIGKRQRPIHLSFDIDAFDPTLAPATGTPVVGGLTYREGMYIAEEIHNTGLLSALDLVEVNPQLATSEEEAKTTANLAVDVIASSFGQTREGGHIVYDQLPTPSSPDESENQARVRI

[5] = molecular target: T3, Proteasome subunit beta (Trypanosoma cruzi) (UniProt O96673); test: Trypanosoma cruzi proteasome chymotrypsin-like activity (TcProtChymo) assay.; further: in the data most compounds retested in dose-response had high values; type: functional; details: 9.37 µM
T3 sequence (whole entry): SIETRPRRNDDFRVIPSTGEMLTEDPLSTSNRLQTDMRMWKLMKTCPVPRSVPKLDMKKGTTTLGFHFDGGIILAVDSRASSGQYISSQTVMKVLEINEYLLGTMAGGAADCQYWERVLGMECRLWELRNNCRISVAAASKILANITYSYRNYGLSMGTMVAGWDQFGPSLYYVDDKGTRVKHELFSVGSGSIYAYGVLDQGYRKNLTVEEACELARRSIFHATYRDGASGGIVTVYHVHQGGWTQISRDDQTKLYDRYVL

Homo sapiens = species on record: Homo sapiens; test: To identify inhibition of the IFN signalling (Jak-Stat) pathway via expression of an eGFP reporter gene under the control of an IFN-stimulated response element (ISRE) containing MxA promoter.; type: functional; details: 30 µM
[6] = molecular target: T4, Tyrosyl-tRNA synthetase, putative (Trypanosoma cruzi (strain CL Brener)) (UniProt Q4DSP6); test: Trypanosoma cruzi tyrosyl tRNA synthetase (TcYRS) _High Tyrosine SOP; type: functional; details: 30 µM; further: in the data most compounds retested in dose-response had high values
T4 sequence (whole entry): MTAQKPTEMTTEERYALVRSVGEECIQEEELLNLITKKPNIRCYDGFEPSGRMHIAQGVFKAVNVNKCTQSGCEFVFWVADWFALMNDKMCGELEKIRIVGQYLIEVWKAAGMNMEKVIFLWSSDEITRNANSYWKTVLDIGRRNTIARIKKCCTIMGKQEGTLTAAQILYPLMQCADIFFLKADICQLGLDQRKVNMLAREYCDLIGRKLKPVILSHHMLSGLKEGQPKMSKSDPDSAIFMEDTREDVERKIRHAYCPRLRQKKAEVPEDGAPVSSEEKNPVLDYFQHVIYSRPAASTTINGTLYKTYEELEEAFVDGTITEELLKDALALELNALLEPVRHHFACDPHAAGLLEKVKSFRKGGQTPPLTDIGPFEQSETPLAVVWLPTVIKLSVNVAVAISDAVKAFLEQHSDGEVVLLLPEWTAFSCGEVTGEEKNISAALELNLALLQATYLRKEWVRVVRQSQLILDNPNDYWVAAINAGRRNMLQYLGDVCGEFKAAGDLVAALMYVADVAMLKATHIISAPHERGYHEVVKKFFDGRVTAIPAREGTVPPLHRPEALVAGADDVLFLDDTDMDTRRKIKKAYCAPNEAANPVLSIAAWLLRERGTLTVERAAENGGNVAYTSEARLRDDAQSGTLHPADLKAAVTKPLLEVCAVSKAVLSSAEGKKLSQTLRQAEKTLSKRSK

[7] = molecular target: T4, Tyrosyl-tRNA synthetase, putative (Trypanosoma cruzi (strain CL Brener)); test: Trypanosoma cruzi tyrosyl tRNA synthetase (TcYRS) SOP; type: functional; details: 30 µM
[8] = molecular target: Chromo domain-containing protein 1 (Saccharomyces cerevisiae (strain ATCC 204508 / S288c) (Baker's yeast)) (UniProt P32657); test: ScCHD-1 Enzyme Inhibition Assay; type: functional; details: 30 µM; further: in the data most compounds retested in dose-response had high values
Chain of Chromo domain-containing protein 1 (Saccharomyces cerevisiae (strain ATCC 204508 / S288c) (Baker's yeast)) (P32657 whole entry, the tested form may be a part): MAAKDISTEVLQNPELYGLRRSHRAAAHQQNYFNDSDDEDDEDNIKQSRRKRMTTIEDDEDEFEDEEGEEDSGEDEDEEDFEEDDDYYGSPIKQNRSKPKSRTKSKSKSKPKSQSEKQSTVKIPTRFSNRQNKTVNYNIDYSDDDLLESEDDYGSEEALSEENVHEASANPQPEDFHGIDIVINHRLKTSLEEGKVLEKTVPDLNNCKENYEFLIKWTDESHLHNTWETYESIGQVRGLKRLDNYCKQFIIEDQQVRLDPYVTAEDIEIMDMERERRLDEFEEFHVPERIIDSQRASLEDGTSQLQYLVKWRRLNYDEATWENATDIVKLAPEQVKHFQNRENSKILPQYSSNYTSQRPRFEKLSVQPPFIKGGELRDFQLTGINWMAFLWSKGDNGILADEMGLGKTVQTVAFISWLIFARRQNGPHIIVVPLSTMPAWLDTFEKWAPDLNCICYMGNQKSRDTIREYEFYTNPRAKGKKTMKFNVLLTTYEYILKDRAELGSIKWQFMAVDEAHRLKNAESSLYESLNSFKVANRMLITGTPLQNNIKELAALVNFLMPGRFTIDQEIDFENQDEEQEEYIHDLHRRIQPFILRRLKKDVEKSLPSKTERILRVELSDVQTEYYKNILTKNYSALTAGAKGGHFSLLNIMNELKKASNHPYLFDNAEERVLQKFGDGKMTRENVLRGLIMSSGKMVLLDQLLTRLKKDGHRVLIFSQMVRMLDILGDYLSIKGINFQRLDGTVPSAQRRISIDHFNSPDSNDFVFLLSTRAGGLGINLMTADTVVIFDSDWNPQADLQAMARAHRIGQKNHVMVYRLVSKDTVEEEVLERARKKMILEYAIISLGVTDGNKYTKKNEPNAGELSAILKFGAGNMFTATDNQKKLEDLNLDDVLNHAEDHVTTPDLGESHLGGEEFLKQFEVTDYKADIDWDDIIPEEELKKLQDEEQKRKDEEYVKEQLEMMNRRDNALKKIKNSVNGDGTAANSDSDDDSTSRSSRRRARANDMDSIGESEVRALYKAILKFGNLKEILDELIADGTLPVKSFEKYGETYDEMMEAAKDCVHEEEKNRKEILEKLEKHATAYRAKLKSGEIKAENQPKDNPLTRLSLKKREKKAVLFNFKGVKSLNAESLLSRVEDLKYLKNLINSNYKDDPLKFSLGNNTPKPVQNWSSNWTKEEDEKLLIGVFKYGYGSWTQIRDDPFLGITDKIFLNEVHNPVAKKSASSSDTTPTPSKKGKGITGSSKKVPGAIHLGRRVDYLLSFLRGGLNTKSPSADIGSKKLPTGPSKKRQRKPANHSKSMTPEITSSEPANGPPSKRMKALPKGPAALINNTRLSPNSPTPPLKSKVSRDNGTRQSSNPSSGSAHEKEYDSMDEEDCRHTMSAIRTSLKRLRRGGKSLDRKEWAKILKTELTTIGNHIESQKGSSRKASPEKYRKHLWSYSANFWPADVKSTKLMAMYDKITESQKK

Chain of Protein translocase subunit SecA (Escherichia coli (strain K12)) (P10408 whole entry): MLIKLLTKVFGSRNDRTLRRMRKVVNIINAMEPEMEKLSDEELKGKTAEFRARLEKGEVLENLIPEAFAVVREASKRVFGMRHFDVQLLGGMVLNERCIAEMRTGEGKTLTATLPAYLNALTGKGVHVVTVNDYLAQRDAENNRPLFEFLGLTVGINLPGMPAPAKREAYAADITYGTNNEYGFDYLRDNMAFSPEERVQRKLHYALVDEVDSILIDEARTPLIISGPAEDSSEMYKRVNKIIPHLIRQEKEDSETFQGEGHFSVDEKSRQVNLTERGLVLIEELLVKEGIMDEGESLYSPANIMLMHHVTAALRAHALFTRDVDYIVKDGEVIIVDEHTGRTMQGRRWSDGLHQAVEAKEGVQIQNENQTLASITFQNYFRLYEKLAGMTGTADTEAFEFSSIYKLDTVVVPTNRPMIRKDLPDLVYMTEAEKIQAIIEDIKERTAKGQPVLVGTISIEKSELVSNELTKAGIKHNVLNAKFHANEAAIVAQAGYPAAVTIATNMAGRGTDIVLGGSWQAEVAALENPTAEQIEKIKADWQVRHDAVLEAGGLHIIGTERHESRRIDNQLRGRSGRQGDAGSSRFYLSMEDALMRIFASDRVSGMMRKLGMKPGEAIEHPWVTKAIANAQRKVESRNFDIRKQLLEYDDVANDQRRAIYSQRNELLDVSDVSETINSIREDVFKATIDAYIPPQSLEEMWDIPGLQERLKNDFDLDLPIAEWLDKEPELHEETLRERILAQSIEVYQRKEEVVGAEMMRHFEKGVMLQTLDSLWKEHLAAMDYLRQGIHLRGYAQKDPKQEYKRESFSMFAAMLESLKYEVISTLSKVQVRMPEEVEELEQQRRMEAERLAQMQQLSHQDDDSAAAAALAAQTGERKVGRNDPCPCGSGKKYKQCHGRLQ

Row | Structure (SMILES) | Percent Effect [1] [%] | Percent Effect [2] [%] | Percent Effect [3] [%] | Percent Effect (Trypanosoma cruzi) [%] | Percent Effect [4] [%] | Percent Effect [5] [%] | Percent Effect (Homo sapiens) [%] | Percent Effect [6] [%] | Percent Effect [7] [%] | Percent Effect [8] [%]
1 | CCS(=O)(=O)CCN1CCC(N(C)Cc2noc(C(C)C)n2)C1 (stereo not given) | -8.69 | 13 | 9.47 | -1.87 | -0.205 | 10.3 | 10.2 | 4.9 | 11.8 | -6.07
2 | O=C1CCC2(CCN(Cc3ccc(F)cc3)CC2)N1Cc1ccccc1 | -4.42 | 3.9 | -4.8 | -2.63 | -0.913 | 9.7 | 1.33 | 5.8 | 7.5 | -4.62
3 | Cc1noc(C2CCN(C(=O)CCc3nccs3)CC2)n1 | 0.362 | 17.9 | -8.4 | -1.78 | 3.28 | 5.72 | 17.8 | 6.22 | 13.2 | -4.78
4 | Cc1cc(C)n(CC2CCCN2CCS(=O)(=O)c2ccccc2)n1 (stereo not given) | -0.665 | -7.69 | -1.27 | 0.845 | 9.43 | -2.47 | 18.7 | 1.44 | -1.21 | 1.56
5 | Cc1cc(C)cc(OCC(=O)NC2CCN(S(C)(=O)=O)CC2)c1 | -3.04 | 13 | -6.89 | -8.58 | -1.84 | 8.77 | 14.6 | 3.92 | 16.5 | -7.11
6 | Cc1ncc(-c2ccnc(N3CCCCCC3)n2)c(-c2cccnc2)n1 | -0.407 | 10.7 | 0.168 | -8.03 | 3.1 | 8.74 | 21.1 | 1.58 | 12.8 | -11.6
7 | COc1ccc(CN2CCC3(CC(Nc4ccncn4)C3)C2)c(OC)c1 (stereo not given) | -3.35 | 9.33 | 5.58 | -2.76 | -3.54 | 8.21 | 5.35 | 5.29 | 7.5 | -20.7
8 | CC(=O)N1C[C@@H](c2ccsc2)[C@@H]2CN(Cc3ccccc3)CC[C@@H]21 | -3.48 | 12 | 0.781 | 1.77 | 0.885 | 12.2 | 12.3 | 10.6 | 7.5 | -25.4
9 | CCc1nccn1-c1cncc(C2CCCN2Cc2cccnc2)n1 (stereo not given) | -0.52 | 9.33 | 4.5 | 1.38 | 0.443 | 13.3 | -9.84 | 6.35 | 20 | -22.2
10 | COCCc1ncc(CN2CCC(Oc3ccccc3C)CC2)cn1 | -2.3 | 17.3 | 7.21 | 1.58 | -0.443 | 12.6 | 7.38 | 6.35 | 20 | -22.7
11 | CC(C)CN1CCC2(CCN(Cc3ccoc3)CC2)C1=O | -1.85 | 27.3 | 3.42 | 3.94 | -4.57 | 19.7 | -0.618 | 10.6 | 12.5 | -9.31
12 | CN1CCC/C1=N\S(=O)(=O)c1ccc(NC(=O)CCc2cccs2)cc1 | 2.31 | 20.8 | 5.99 | 2.05 | 12.1 | 5.79 | 16.7 | 7.84 | 28.2 | -8.39
13 | Cc1ccc(OCC(O)CN2CCC(Cn3cccn3)CC2)cc1 (stereo not given) | -0.525 | 7.79 | 7.42 | 0.373 | 4.3 | 7.89 | -3.3 | 10.8 | 23.5 | -5.78
14 | CC(C)(C)C(O)CN1CCN(C(=O)c2cccc3ncccc23)CC1 (stereo not given) | -3.23 | 12.8 | -15.5 | -7.23 | -0.41 | 8.11 | -0.457 | 3.35 | 10.8 | -6.72
15 | CCC(O)CN1CCN(C(=O)c2sccc2OC)CC1 (stereo not given) | 0.313 | 7.79 | 10.4 | 2.24 | -3.89 | 0.526 | 16.7 | 3.92 | 16.5 | -3.7
16 | Cc1cc(N2CCC(NC(=O)C3CC3)CC2)nc(-c2ccncc2)n1 | -0.846 | 23.4 | 0.849 | 2.98 | -1.43 | 13 | 9.23 | 12.8 | 35.3 | -0.543
17 | CCn1c(Cn2cncn2)nnc1C1CCN(Cc2ccc(C)o2)CC1 | -6.62 | 5.41 | 5.22 | 3.78 | 2.45 | 9.07 | 5.52 | 4.79 | 14.6 | -3.96
18 | CCCn1ncc2c(C(=O)Nc3cnn(CC)c3C)cc(C3CC3)nc21 | 1.41 | 12 | -1.57 | 2.76 | 3.98 | 17.4 | 2.46 | 2.12 | 12.5 | -24.6
